Bioassay records deposited in PubChem by National Center for Advancing Translational Sciences (NCATS).
KB-V1 MDR tox: qHTS assay for MDR1-selective chemotherapeutics: Primary screen using the drug-selected MDR subline cells KB-V1 | KB-V1 MDR cells viability, CellTiter-Glo, 72 h | Potency, µM (top dose mostly 46.1 µM), hits mostly cytotoxic | 3.4% of 400,000 active; note: % is set by controls: 0 for no effect and ±100 for the full control effect; nearly all actives have a fitted effect of over 60% in size
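In this primary screen, KB-V1 cells overexpressing P-gp are incubated with library compounds (lowest to highest concentration) for 72 h at 37 degrees C before a luminescent ATP viability read.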
ATXN viability: Viability Counterscreen for Primary qHTS for Inhibitors of ATXN expression. S2 cells (HEK-293 line with an ATXN2-luciferase reporter) viability, CellTiter-Fluor protease fluorescence, 24 h. Potency, µM (doses to about 56.7 µM), actives largely listed as cytotoxic. 0.49% of 400,000 active; note: nearly all actives have a fitted effect of over 40% in size
KB-3-1 cytotox: qHTS assay for MDR1-selective chemotherapeutics: Primary screen using the parental adenocarcinoma cell KB-3-1. KB-3-1 viability, CellTiter-Glo ATP luminescence, 72 h. Potency, µM (top dose mostly 46.1 µM), most hits filed as cytotoxic. 1.4% of 400,000 active. AID 1347075, 2019; note: % is set by controls: 0 for no effect and ±100 for the full control effect; nearly all actives have a fitted effect of over 60% in size
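Here the drug-naive KB-3-1 line serves as comparator for MDR sub-line selectivity; cells received compound titrations, 72 h at 37 °C, then CellTiter-Glo readout.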
HT1080 IDH1KD tx: qHTS for induction of synthetic lethality in tumor cells producing 2HG: qHTS for the HT-1080-IDH1KD cell line | HT-1080 IDH1 knockdown viability, ATP luminescence, 48 h | Potency, µM (top dose mostly 46.1 µM), without a hit: top-dose activity, negative = toxicity, actives largely listed as cytotoxic | 2% of 360,000 active | AID 686971, 2013;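 note: 0% = DMSO wells and -100% = cell-free medium wells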
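Knockdown cells (IDH1KD HT-1080) received compounds 2 h after plating at 750 cells/well and were kept 48 h at 37 °C in 5% FBS RPMI. A CellTiter-Glo luminescence read gave % activity for curve fitting.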
ATXN2 expr inh: Primary qHTS for Inhibitors of ATXN expression | 0.72% of 360,000 active | HEK-293 ATXN2-luciferase reporter, luminescence, 24 h | AID 1745845, 2022 | Potency, µM (series often up to 57 µM), inactives show at the highest dose activity change, negative = inhibition, actives largely listed as inhibitors; note: % is set by controls: 0 for no effect and ±100 for the full control effect; nearly all actives have a fitted effect of over 55% in size
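ATXN2-luciferase reporter cells (luciferase flanked by upstream and downstream ATXN2 gene portions) were treated 24 h at 37 °C with compounds at up to 57 uM. SteadyGlo luminescence gave expression; GF-AFC fluorescence gave viability.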
HT1080-NT tox: qHTS for induction of synthetic lethality in tumor cells producing 2HG: qHTS for the HT-1080-NT fibrosarcoma cell line | HT-1080-NT fibrosarcoma viability, CellTiter-Glo ATP luminescence, 48 h | Potency, µM (series often up to 46.1 µM), without a hit: at the highest dose activity, negative = less viability, actives largely listed as cytotoxic | 1.6% of 360,000 active | AID 686970, 2013;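 note: NT is the 2HG producing partner of a matched IDH1 knockdown line; 0% = DMSO-treated cells and -100% = media-only wells without cells; nearly all actives have a fitted effect of over 55% in size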
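Read-out is CellTiter-Glo luminescence after 10 minutes at room temperature, following 48 hours' compound treatment of HT-1080-NT cells (750 cells/well, RPMI, 5% FBS, 37 degrees C).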
The depositor's hits bear a star; i = inactive; ? = inconclusive; / = no result given; [ ] = dose if it differs, or a comment. The list is not random: actives were taken first. Their share in the collection is about 6.2%. Calls come from the whole dose curve; as a rule, active = well fitted curve in the direction sought with a large enough effect; inconclusive = small, poorly fitted or top-dose-only effect, or another doubt; inactive = no such curve, though single readings can be large; an effect the other way counts as inactive or inconclusive. Potency is the fitted concentration of half-maximal effect.

SMILES | KB-V1 MDR tox | ATXN viability | KB-3-1 cytotox | HT1080 IDH1KD tx | ATXN2 expr inh | HT1080-NT tox
CCc1ccc(CNC(=O)c2ccc3c(c2)N=C(C)c2cc(C)ccc2S3)cc1 | i | ? | ? | / | -18% | /
COc1ccc(C(=O)NCCn2cc(SCC(=O)Nc3cc(C)on3)c3ccccc32)cc1OC | i | i | i | -5% | 0% | -9%
Clc1cccc(-c2nnnn2Cc2cccnc2)c1Cl | / | / | / | / | -4% | /
COC(=O)C1=C(C)NC(=O)NC1c1cn(-c2ccccc2)nc1-c1cccs1 (stereo not given) | i | i | i | -16% | 1% | -7%
CSc1nc2ccc(Nc3nc(N4CCOCC4)nc(N4CCOCC4)n3)cc2s1 | 18µM* | i | ? | ? | ? | ?
COc1cc2c(cc1NC(=O)C(Cl)Cl)-c1ccc(NC(=O)C(Cl)Cl)cc1C2 | 15µM* | / | ? | 13µM* | -17% | ?
COc1cc(OC)c(/C=C/c2ccccn2)c(OC)c1 | i | / | 5.2µM* | / | / | /
CCN1CCC(N(Cc2cccc(OC)c2)C(=O)Nc2cccc(C)c2C)CC1 | i | ? | i | / | -9% | /
O=C(Nc1ccc(CN2CCOCC2)cc1)c1cc2ccccn2n1 | i | i | i | -6% | 22µM* | 4%
Clc1ccc(OCCN2CCCCC2)cc1Cl | i | i | i | -1% | 1% | -2%
CNC(=O)c1ccc(NC(=O)CCc2c(C)noc2C)cc1 | i | i | i | 2% | / | 2%
COc1ccc(OC)c(/C=C/c2cc3ccccc3c[n+]2C)c1 | i | / | ? | / | / | /
O=C(Nc1ccccc1)c1cccc(N2CCCS2(=O)=O)c1 | i | i | i | / | 12% | /
S=C1SCN(Cc2cccnc2)CN1Cc1ccccc1 | i | ? | i | 21µM* | ? | ?
CCOc1ccccc1C(=O)NC(C)c1ccc2c(c1)OCO2 (stereo not given) | 9.2µM* | i | ? | ? | -18% | ?
O=C(/C=C/c1ccccc1)NC(=S)NNC(=O)c1cccnc1 | i | i | i | -10% | -7% | -5%
Cc1ccc(NC(=O)c2cc(S(=O)(=O)N3CCOCC3)ccc2F)c(C)c1 | 13µM* | i | i | -17% | 15% | 13%
O=C(Nc1cc(F)ccc1F)c1ccc2c(c1)nnn2C1CCCC1 | i | i | i | / | 10% | /
CCCCNc1c(-c2ccc(OC)c(Sc3ccc(OC)cc3)c2)nc2cnccn12 | ? | / | ? | ? | ? | 29µM*
Brc1cccc[n+]1CCCCCC[n+]1ccccc1Br | i | / | i | / | / | /
COc1ccccc1NC(=O)CCS(=O)(=O)c1cc2c3c(c1)CCN3C(=O)CC2 | i | i | i | / | 6% | /
Cc1ccc(S(=O)(=O)N[C@@H](CC(C)C)C(=O)NCc2ccco2)cc1 | 15µM* | i | i | 9% | -2% | 3%
c1ccc(N2CCN(c3nc(NCc4ccco4)c4ccccc4n3)CC2)cc1 | 12µM* | ? | ? | 18µM* | ? | 16µM*
CCOc1ccc(-c2cc(C(=O)N/N=C/c3cccnc3)c3ccccc3n2)cc1 | ? | ? | 8.2µM* | ? | 40% | ?
O=C(CCCl)Nc1nc2c(s1)CCc1ccccc1-2 | i | ? | ? | 9.2µM* | ? | 9.2µM*
SMILES | KB-V1 MDR tox | ATXN viability | KB-3-1 cytotox | HT1080 IDH1KD tx | ATXN2 expr inh | HT1080-NT tox
CCOc1ccc(C2CC(=O)n3nc(-c4ccc(C)cc4)nc3S2)cc1OC (stereo not given) | i | i | i | / | -7% | /
COCCN(CC(=O)Nc1cccc(C)c1C)C(=O)C1CCN(S(=O)(=O)c2ccccc2)CC1 | 9.2µM* | i | i | -12% | 2% | -6%
CN(C1CCc2c(c3ccccc3n2CC(=O)O)C1)S(=O)(=O)c1ccc(F)cc1 (stereo not given) | / | / | / | / | -9% | /
COc1ccc(NC(=O)CSc2nccn2C)c([N+](=O)[O-])c1 | i | i | i | 14% | 45% | 15%
COc1ccc(-c2c[n+]3c(n2-c2ccccc2)SCC3)cc1 | i | i | 4.1µM* | ? | -35% | -23%
CS(=O)(=O)N(CC(=O)N1CCN(c2ccc(F)cc2)CC1)c1cccc(Cl)c1 | 9.2µM* | i | i | -15% | 4% | -19%
Cc1cc2c(cc1C)N[C@]1(C[C@H]3CCCC(=O)N4CC[C@@H](C1)[C@@H]34)C(=NCc1ccccc1)N2 | i | / | i | / | / | /
CN1CCN(c2ccc(NC(=O)c3cccc(OCc4ccccc4)c3)cc2)CC1 | i | i | i | 18µM* | 3% | 21µM*
NC(=O)c1cc(Cc2ccccc2)sc1NC(=O)c1ccco1 | 9.2µM* | i | ? | ? | 91% | ?
COc1ccc(S(=O)(=O)NCc2ccccn2)cc1NC(=O)c1ccc(Cl)cc1 | ? | i | ? | ? | -30% | ?
Cc1cccc(N2CCN(C(=O)COc3ccc4c(c3)CCC4)CC2)c1C | 21µM* | i | ? | -4% | 4% | 0%
Cn1c2cc(S(C)=O)sc2c2cnn(Cc3cccc(N)c3)c(=O)c21 (stereo not given) | / | / | / | / | -10% | /
CCOC(=O)c1c(Nc2ccc(OCC)cc2)nnc(-c2ccccc2)c1-c1ccccc1 | i | i | i | / | 16% | /
CN(C)S(=O)(=O)c1ccc(C(=O)Nc2ccccc2[N+](=O)[O-])cc1 | ? | i | i | 16% | 1% | 4%
Cc1cccc(-c2cc(NC=O)c3ncc(-c4cccc(C(=O)N(C)C)c4)n3c2)c1 | ? | ? | i | 0% | 0% | ?
CCOc1ccccc1C(=O)Nc1ccccc1C(N)=O | 13µM* | i | i | -18% | 1% | 2%
